Some test systems named below: DU-145 prostate; K-562 leukemia; MALME-3M melanoma; MDA-MB-231 breast; RXF 393 renal; SF-268 CNS; SF-295 CNS; SF-539 CNS; UACC-257 melanoma; M14 melanoma.
Assay in all cases: NCI-60 one-dose screen, 48 h (100 = growth as untreated, 0 = no growth, -100 = all killed)
What all share (conditions): 10 µM unless noted

Molecules are shown by their SMILES. About 83,000 compounds went through this panel and 20% of them were active in at least one assay; those are over-represented in the sample as a whole.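 Each cell line was grown in a 96-well plate and treated with one concentration of compound for 48 hours. Values below 10 were considered active.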 A number with no mark means an inactive call. Calls of active or inactive are those of the source.

Here are results for 13 molecules from PubChem BioAssay (NCI).

With `O=C1/C(=C/c2cnc(-c3ccccc3)s2)SC(=S)N1Cc1ccc2c(c1)OCO2`, the growth in the assay with DU-145 prostate was 86%; with K-562 leukemia it was 42.1%; in the assay with MALME-3M melanoma it was 70.2%; with MDA-MB-231 breast it was 76.9%; with RXF 393 renal, 10.5%; in the assay on SF-268 CNS it was 44.6%. In addition, the growth in the assay with SF-295 CNS was 9.27% (active); in the assay with SF-539 CNS, 23.3%; with UACC-257 melanoma it was 108%; in the assay on M14 melanoma, 107%.

Consider `O=C1/C(=C/C=C/c2ccco2)SC(=S)N1CC(=S)C1C=CS(=O)(=O)C1` (stereo not given), for which the growth in the assay with DU-145 prostate is 97.4%; in the assay with K-562 leukemia, 75%; in the assay on MALME-3M melanoma, 83.3%; in the assay with MDA-MB-231 breast, 85.8%; in the assay with RXF 393 renal, 79.4%; in the assay on SF-268 CNS, 91%. Also, the growth was 88.9% with SF-295 CNS, 99% in the assay on SF-539 CNS, 92.3% in the assay on UACC-257 melanoma and 98.9% in the assay with M14 melanoma.

Consider `CC[C@]12C=CCN3CC[C@@]4(c5ccc(OC)cc5N(C)[C@H]4[C@@](O)(C(=O)OC)[C@@H]1OC(=O)CCCC[P+](c1ccc(F)cc1)(c1ccc(F)cc1)c1ccc(F)cc1)[C@@H]32`, for which the growth in the assay with DU-145 prostate was 36.4%; in the assay with K-562 leukemia, 17.1%; in the assay on MALME-3M melanoma, -55.9% (active); in the assay on MDA-MB-231 breast, 2.85% (active); with RXF 393 renal it was -9.93% (active); with SF-268 CNS, 28.1%. Also, the growth in the assay on SF-295 CNS was 78.5%; with SF-539 CNS, 16%; in the assay on UACC-257 melanoma it was -50.7% (active); in the assay on M14 melanoma, 19.7%.

Take `COc1c(B(O)O)cc(F)cc1-c1nc2ccc3[nH]ncc3c2c2c1COCC2`: the growth in the assay with DU-145 prostate was 73.5%; in the assay on K-562 leukemia, 63.7%; in the assay with MALME-3M melanoma it was 126%; in the assay with MDA-MB-231 breast, 33.4%; in the assay on RXF 393 renal, -5.84% (active); in the assay with SF-268 CNS, 44.9%. Also, the growth in the assay with SF-295 CNS is 77.2%; in the assay on SF-539 CNS, 21.7%; with UACC-257 melanoma, 97.5%; in the assay on M14 melanoma, 114%.

Take `CN(C)c1nc(NCCNS(=O)(=O)c2ccc(C3=Nc4c(N)nc(N)nc4NC(c4ccc(C(F)(F)F)cc4)C3)cc2)nc(N2CCOCC2)n1` (stereo not given): the growth in the assay on DU-145 prostate is 61.8%; in the assay with K-562 leukemia it was 9.12% (active); with MALME-3M melanoma it was 60.3%; in the assay on MDA-MB-231 breast, 38.5%; with RXF 393 renal it was 16.6%; with SF-268 CNS, 38.6%. The growth is 45.5% in the assay on SF-295 CNS, 34.3% in the assay on SF-539 CNS, 52.9% in the assay on UACC-257 melanoma and 28% in the assay on M14 melanoma.

Turning to `COc1ccc(N=Nc2c(N)nn3c(-c4ccc([N+](=O)[O-])cc4)ccnc23)cc1`, the growth with DU-145 prostate was 105%; in the assay with K-562 leukemia it was 95.1%; with MALME-3M melanoma, 93%; in the assay with MDA-MB-231 breast, 98.5%; in the assay on RXF 393 renal, 109%; in the assay on SF-268 CNS, 98.8%. Besides, the growth with SF-295 CNS was 97.5%; in the assay with SF-539 CNS, 99.2%; in the assay on UACC-257 melanoma, 97.3%; in the assay with M14 melanoma, 104%.

Regarding `Cn1cc(Nc2ncnc(-c3ccc(N4CCCC4)c(C#N)c3)n2)cn1`, the growth with DU-145 prostate was 66.5%; in the assay on K-562 leukemia, 29.8%; in the assay with MALME-3M melanoma it was 74.8%; in the assay on MDA-MB-231 breast, 63.6%; in the assay with RXF 393 renal, 50.8%; with SF-268 CNS it was 71.9%. Further, the growth in the assay with SF-295 CNS was 93.2%; in the assay on SF-539 CNS, 65.2%; with UACC-257 melanoma, 94%; in the assay with M14 melanoma it was 53.5%.

In the case of `C/C(=N\Nc1ccc(C(=O)O)cc1)c1cnn(-c2cc(=O)[nH]c3ccc(C)cc23)c1C`, the growth was 107% with DU-145 prostate; 101% in the assay with K-562 leukemia; 83.3% with MALME-3M melanoma; 91.1% in the assay on MDA-MB-231 breast; 93.7% with RXF 393 renal; 97.2% in the assay on SF-268 CNS. In addition, the growth is 95.5% in the assay on SF-295 CNS, 101% in the assay with SF-539 CNS, 106% with UACC-257 melanoma and 96.3% with M14 melanoma.

Consider `Clc1ccc(-c2nc3ccc(-c4nnc(SCc5ccccc5)o4)cc3[nH]2)cc1`, for which the growth in the assay with DU-145 prostate is 54.9%; with K-562 leukemia it was 36.7%; in the assay on MALME-3M melanoma, 29.4%; in the assay with MDA-MB-231 breast, -11.9% (active); with RXF 393 renal, -4.87% (active); with SF-268 CNS, 60%. The growth with SF-295 CNS was -73.4% (active); with SF-539 CNS, -28% (active); with UACC-257 melanoma, 62.2%; with M14 melanoma, 67.9%.

For the molecule `CCCCCCCOc1ccc(S(=O)(=O)Nc2ccc(C)c(F)c2C(=O)O)cc1`, the growth with DU-145 prostate is 104%; in the assay on K-562 leukemia, 88.4%; in the assay with MALME-3M melanoma, 91.3%; with MDA-MB-231 breast, 96%; with RXF 393 renal, 114%; in the assay with SF-268 CNS it was 101%. In addition, the growth in the assay on SF-295 CNS is 89.3%; in the assay with SF-539 CNS, 102%; in the assay with UACC-257 melanoma, 102%; with M14 melanoma, 96.4%.

On to `Cc1nn(-c2ccccc2)c2nc(C)n(C(=O)N/N=C/c3cccc([N+](=O)[O-])c3)c(=O)c12`, for which the growth with DU-145 prostate was 99.9%; with K-562 leukemia it was 62%; in the assay on MALME-3M melanoma, -10.2% (active); in the assay on MDA-MB-231 breast it was 94.7%; in the assay with RXF 393 renal, 115%; in the assay on SF-268 CNS, 101%. The growth in the assay with SF-295 CNS is 101%; with SF-539 CNS, 105%; in the assay with UACC-257 melanoma, 78.4%; with M14 melanoma, 80.4%.

As for `CCc1ccccc1-c1nc(CN[C@@H]2C[C@@H]3C[C@H]([C@H]2C)C3(C)C)c(C)o1`, the growth in the assay on DU-145 prostate is -74.9% (active); with K-562 leukemia, 12.2%; in the assay with MALME-3M melanoma, -80.5% (active); in the assay with MDA-MB-231 breast it was -78.3% (active); in the assay with RXF 393 renal it was -85.1% (active); in the assay on SF-268 CNS it was 6.04% (active). Also, the growth is -93.5% (active) in the assay with SF-295 CNS, -96.5% (active) with SF-539 CNS, -75.8% (active) with UACC-257 melanoma and -83.5% (active) in the assay on M14 melanoma.

Regarding `COc1c2c(c(Br)c3c1C(CCc1ccccc1)N(C)CC3)OCO2` (stereo not given), the growth was 56.7% in the assay on DU-145 prostate; 28.1% in the assay with K-562 leukemia; 63.7% in the assay on MALME-3M melanoma; 39.9% in the assay with MDA-MB-231 breast; 72.9% with RXF 393 renal; 45.7% in the assay with SF-268 CNS. Also, the growth is 40.6% in the assay on SF-295 CNS, -8.69% (active) in the assay on SF-539 CNS, 64.9% in the assay on UACC-257 melanoma and 29% in the assay on M14 melanoma.
